Reference: PubChem BioAssay AID1159580 (chemical genetic matrix, 2015)
The whole screen tested about 5,500 compounds, of which about 2,000 (36%) were called active. Inconclusive results (about 18%) are left out. Rule as the data show it: active = normalized growth mostly below about 0.91 (no sharp cut-off); inconclusive = no clear call, values can overlap the other calls; inactive = mostly above about 0.92. This is one part of the list.

Assay: chemical genetic growth profiling, strain panel (AID 1159580);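 also: tested at 20 µM; growth read once vehicle control cultures reached saturation at 30 °C; 1 = growth at the plate median or of vehicle wells; lower values mean less growth of the strain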
Details: S. cerevisiae deletion strains, growth OD

Measured: normalized growth

COc1ccc(-c2cc(=O)c3c(OC)c(OC)c(OC)c(OC)c3o2)cc1OC
inactive: locus YAL021C, strain ccr4, active compounds read low 1 | locus YAL026C, strain drs2, active compounds read low 1 | locus YAL030W, strain snc1, active compounds read low 0.999 | locus YBL061C, strain skt5, active compounds read low 1 | locus YBR009C, strain hhf1, active compounds read low 1.02 | locus YBR023C, strain chs3, active compounds read low 1.01 | locus YBR171W, strain sec66, active compounds read low 1 | locus YBR231C, strain swc5, active compounds read low 0.997 | locus YBR279W, strain paf1, active compounds read low 0.998 | locus YCL011C, strain gbp2, active compounds read low 0.988 | locus YCL016C, strain dcc1, active compounds read low 0.993 | locus YCL069W, strain vba3, active compounds read low 1.02 | locus YCR088W, strain abp1, active compounds read low 0.996 | locus YDL005C, strain med2, active compounds read low 1 | locus YDL040C, strain nat1, active compounds read low 0.999 | locus YDR001C, strain nth1, active compounds read low 0.991 | locus YDR069C, strain doa4, active compounds read low 1.01 | locus YDR137W, strain rgp1, active compounds read low 1.03 | locus YDR159W, strain sac3, active compounds read low 0.96 | locus YDR195W, strain ref2 0.952 | locus YDR297W, strain sur2, active compounds read low 0.986 | locus YDR334W, strain swr1, active compounds read low 1.01 | locus YDR335W, strain msn5, active compounds read low 1.02 | locus YDR392W, strain spt3, active compounds read low 1.01 | locus YEL003W, strain gim4, active compounds read low 1.01 | locus YEL037C, strain rad23, active compounds read low 0.997 | locus YEL061C, strain CIN8 (second series), active compounds read low 0.999 | locus YER015W, strain faa2, active compounds read low 0.992 | locus YER016W, strain bim1, active compounds read low 0.993 | locus YER111C, strain swi4, active compounds read low 1 | locus YER155C, strain BEM2 (second series), active compounds read low 0.996 | locus YFR010W, strain ubp6, active compounds read low 1.02 | locus YGL167C, strain pmr1, active compounds read low 1.01 | locus YGL173C, strain kem1, active compounds read low 1.01 | locus YGL227W, strain vid30, active compounds read low 0.985 | locus YGL240W, strain doc1, active compounds read low 0.994 | locus YGL253W, strain hxk2, active compounds read low 0.994 | locus YHR013C, strain ard1, active compounds read low 0.973 | locus YHR027C, strain rpn1, active compounds read low 1 | locus YHR030C, strain SLT2, active compounds read low 1.01 | locus YHR079C, strain IRE1, active compounds read low 1.01 | locus YHR142W, strain chs7, active compounds read low 1.01 | locus YJL092W, strain hpr5, active compounds read low 0.996 | locus YJL095W, strain BCK1 (second series), active compounds read low 0.992 | locus YJL095W, strain BCK1, active compounds read low 0.963 | locus YJL115W, strain asf1, active compounds read low 0.988 | locus YJL129C, strain trk1, active compounds read low 1.01 | locus YJL154C, strain vps35, active compounds read low 0.983 | locus YJL164C, strain tpk1, active compounds read low 1 | locus YJL166W, strain qcr8, active compounds read low 0.998 | locus YJR066W, strain TOR1, active compounds read low 0.976 | locus YKL160W, strain elf1, active compounds read low 0.997 | locus YKR026C, strain gcn3, active compounds read low 0.997 | locus YKR091W, strain srl3, active compounds read low 0.996 | locus YLL001W, strain dnm1, active compounds read low 0.996 | locus YLL026W, active compounds read low 0.991 | locus YLL041C, strain sdh2, active compounds read low 0.991 | locus YLR027C, strain aat2, active compounds read low 1 | locus YLR113W, strain HOG1, active compounds read low 0.941 | locus YLR221C, strain rsa3, active compounds read low 0.996 | locus YLR258W, strain gsy2, active compounds read low 1.01 | locus YLR262C, strain YPT6 (second series), active compounds read low 1.04 | locus YLR320W, strain mms22, active compounds read low 1 | locus YLR342W, strain FKS1, active compounds read low 0.998 | locus YLR357W, strain rsc2, active compounds read low 0.957 | locus YLR370C, strain arc18, active compounds read low 0.988 | locus YLR384C, strain iki3, active compounds read low 0.981 | locus YML120C, strain ndi1, active compounds read low 1.01 | locus YMR058W, strain fet3, active compounds read low 0.995 | locus YMR125W, strain sto1, active compounds read low 1 | locus YMR129W, active compounds read low 0.994 | locus YMR205C, strain PFK2, active compounds read low 1.02 | locus YMR231W, strain pep5, active compounds read low 1 | locus YNL071W, strain lat1, active compounds read low 0.998 | locus YNL183C, strain NPR1, active compounds read low 0.926 | locus YNL209W, strain ssb2, active compounds read low 1 | locus YNL248C, strain rpa49, active compounds read low 0.995 | locus YNL322C, strain KRE1 (second series), active compounds read low 0.994 | locus YNR049C, strain mso1, active compounds read low 1.01 | locus YOR001W, strain rrp6, active compounds read low 0.982 | locus YOR070C, strain gyp1, active compounds read low 0.988 | locus YOR080W, strain dia2, active compounds read low 0.989 | locus YOR083W, strain WHI5, active compounds read low 1 | locus YOR106W, strain vam3, active compounds read low 1.01 | locus YOR231W, strain MKK1, active compounds read low 1.02 | locus YOR265W, strain rbl2, active compounds read low 1.02 | locus YOR270C, strain vph1, active compounds read low 1.07 | locus YOR290C, strain snf2, active compounds read low 0.988 | locus YPL051W, strain arl3, active compounds read low 0.974 | locus YPL078C, strain atp4, active compounds read low 0.985 | locus YPL106C, strain sse1, active compounds read low 0.962 | locus YPL240C, strain hsp82, active compounds read low 1 | locus YPL256C, strain CLN2, active compounds read low 0.991
